Sampled rows, rich in hits. Any-hit rate of the full collection: about 10%.
JMJD2A Tudor: qHTS Assay for Inhibitors of JMJD2A-Tudor Domain | hit rate 4.4% among 390,000 | AID 504339, 2011 | Potency, µM (titrated, usually from 114 µM), inactives show top-dose activity change, negative = inhibition, hits mostly inhibitors | Lysine-specific demethylase 4A (Homo sapiens), O75164 | AlphaScreen JMJD2A-Tudor / H3K4me3 peptide binding; also: potency is read from the fitted curve at half-maximal effect; % is scaled to controls: 0 for no effect and ±100 for the full control effect; nearly all actives have a fitted effect of over 50% in size
HP1b chromo inh: HTS for Inhibitors of HP1-beta Chromodomain Interactions with Methylated Histone Tails | Chromobox protein homolog 1 (Homo sapiens), P83916 | AlphaScreen HP1-beta / biotin-H3K9me3 peptide binding | Potency, µM (doses to about 114 µM), inactives show at the top dose activity change, negative = inhibition, most hits filed as inhibitors | hit rate 0.56% among 390,000; also: potency is read from the fitted curve at half-maximal effect; nearly all actives have a fitted effect of over 70% in size
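Compound inhibition of the preformed complex between 50 nM HP1-beta and 50 nM biotinylated H3K9me3 peptide was read by AlphaScreen. Buffer was PBS pH 7.4 with 0.01% Tween-20. Incubations ran 30 min at room temperature, with 10 ug/mL donor/acceptor beads.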
BAZ2B inh: qHTS Assay for Inhibitors of BAZ2B; Bromodomain adjacent to zinc finger domain protein 2B (Homo sapiens), Q9UIF8; AlphaScreen BAZ2B-H3K14Ac peptide displacement; Potency, µM (titrated, usually from 114 µM), for inactives: top-dose activity change, negative = inhibition, most hits filed as inhibitors; hit rate 4.4% among 360,000; also: potency is read from the fitted curve at half-maximal effect; % is scaled to controls: 0 for no effect and ±100 for the full control effect; nearly all actives have a fitted effect of over 60% in size
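Multi-concentration screen (max 110 uM) measuring displacement of acetylated histone H3 peptide from BAZ2B by AlphaScreen, using 50 nM protein, 50 nM peptide and 10 ug/mL streptavidin donor plus Ni-chelate acceptor beads.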
CtBP-E1A blk: qHTS Assay for Inhibitors of the CtBP/E1A Interaction | AlphaScreen GST-E1A/His-CtBP binding, 1536-well; active compounds read low | hit rate 0.49% among 340,000 | AID 651724, 2012 | CtBP / adenovirus E1A interaction (AlphaScreen) | activity change, % (no concentration beside the values); in the data active = activity change below about -65%; inconclusive = mostly about -30% to -63%; also: % is scaled to controls: 0 for no effect and ±100 for the full control effect
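In 5 uL wells, 23 nL compound meets equimolar GST-E1A and His-CtBP (5X stock 125 nM each) for 2 h, 37 °C. Beads (5X, 50 ug/mL) then 1 h, 37 °C, dark.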
Six1-Eya2 inh: qHTS Assay for Inhibitors of the Six1/Eya2 Interaction; Homeobox protein SIX1 (Homo sapiens) + Protein phosphatase EYA2 (Homo sapiens), …; AlphaScreen GST-Six1/His-Eya2 binding, biochemical; active compounds read low; activity change, % (test concentration not listed); hit rate 0.56% among 360,000; AID 651725, 2012; in the data active = activity change below about -65%; inconclusive = mostly about -30% to -63%; also: % is scaled to controls: 0 for no effect and ±100 for the full control effect
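Compounds are tested against tagged Six1 and Eya2 proteins bridged by glutathione donor and nickel acceptor beads; after a one-hour incubation at 37 °C without light, AlphaScreen emission is recorded.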
G9a inh: qHTS Assay for Inhibitors of Histone Lysine Methyltransferase G9a | G9a H3K9 monomethylation, AlphaScreen, 2 h | hit rate 8.8% among 350,000 | Potency, µM (series often up to 102 µM), inactives show at the highest dose activity, negative = inhibition, most hits filed as inhibitors | Histone-lysine N-methyltransferase EHMT2 (Homo sapiens), Q96KQ7; also: potency is read from the fitted curve at half-maximal effect; % is scaled to controls: 0 for no effect and ±100 for the full control effect; nearly all actives have a fitted effect of over 75% in size
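Quantitative HTS format: methyltransferase activity on a biotin-tagged H3K9 peptide is measured by AlphaScreen, using a rabbit anti-monomethyl-H3K9 antibody with streptavidin donor and anti-IgG acceptor beads. Final levels are 20 nM enzyme, 500 nM peptide, 20 uM SAM; 2 h RT.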
* marks the source's active call; other numbers are inactive results; ? = inconclusive; nt = no result given; [ ] = another dose, or the depositor's remark. Unless noted, calls follow the shape of the dose curve; as a rule, active = well fitted inhibition curve with a large enough effect; inconclusive = small, poorly fitted or top-dose-only effect; inactive = no such curve, though single readings can be large or run the other way.

SMILES | JMJD2A Tudor | HP1b chromo inh | BAZ2B inh | CtBP-E1A blk | Six1-Eya2 inh | G9a inh
CCCc1ccccc1OCCNC(C)=O | 16µM* | -11% | -5% | -1 | -3 | -7%[59 µM]
Cc1nc2ccccn2c1P(=O)(c1ccccc1)c1ccccc1 | -24% | nt | nt | nt | nt | nt
COc1ccc(-c2nc(C)c(C(C)=O)n2O)cc1[N+](=O)[O-] | -26% | 37% | -16% | 10 | 0 | 56µM*
O=C(NC1=NCCS1)C12CC3CC(C1)CC(C(=O)NC1=NCCS1)(C3)C2 | 56µM* | 0% | 50µM* | 13 | 6 | ?
CS(=O)(=O)N1CCC(C(=O)N2CCN(c3ccccc3F)CC2)CC1 | ? | -12% | -1% | -1 | 2 | 2%[59 µM]
CC(=O)[C@@H]1[C@@H](C(=O)c2ccc(F)cc2)[C@]2(C(=O)Nc3ccccc32)[C@H]2C=Cc3cc(F)ccc3N12 | ? | ? | -26% | -4 | -1 | ?
CC(C)(C)c1ccc(OCCn2cc(C(=O)c3ccco3)c3ccccc32)cc1 | -21% | 17% | -39% | nt | nt | -10%[59 µM]
Cc1ccc(NC(=O)Cn2c(C)cc(C)c(C#N)c2=O)cc1F | -1% | 38% | 3% | nt | nt | 18%[59 µM]
O=[N+]([O-])c1ccc([S+](=O)([O-])N2CCN([S+](=O)([O-])c3ccc4c(c3)OCCO4)CC2)c([N+](=O)[O-])c1 | -6% | nt | nt | nt | nt | nt
NC(=O)c1ccc(-n2c(CCC(=O)O)ccc2-c2cccs2)cc1 | -26% | ? | -32% | -4 | -3 | 28µM*
COc1ccc(Cc2nc3ccccc3n2CC(=O)N/N=C/c2ccc(C)cc2O)cc1OC | ? | 19% | 56µM* | 5 | -12 | ?
COc1cccc(OCC(O)CN2CCN(CCN3C(=O)c4cccc5cccc(c45)C3=O)CC2)c1 (centres undefined) | ? | 1% | -38% | -1 | -5 | 50µM*
O=C(NC(=S)NNC(=O)c1cccs1)c1ccco1 | 2% | 33% | 79%[57.1 µM] | -4 | 1 | ?
Oc1ccccc1/C=N/n1c(COc2ccccc2)n[nH]c1=S | 79µM* | ? | -35% | -3 | -14 | 2.5µM*
O=C(Nc1cc(S(=O)(=O)Nc2ccc(Cl)cc2)ccc1N1CCCCC1)c1ccc(F)cc1 | ? | ? | 0% | -14 | -19 | 10µM*
COc1cc(NC(=O)C2CCN(S(=O)(=O)c3ccc4c(c3)CCCC(=O)N4)CC2)cc(OC)c1 | -10% | 13% | 5%[57.1 µM] | nt | nt | -29%[59 µM]
COc1ccc(/C(O)=C/C(=O)C(=O)NNC(=O)c2ccccc2)cc1 | -19% | 34% | ? | -6 | -7 | 15%
Cc1ccc(CNC(=O)Cn2c(=O)n(-c3cccc(Cl)c3)c(=O)c3sc4ccccc4c32)cc1 | -19% | 14% | -15% | nt | nt | -1%[59 µM]
O=C(/C(=C/O)N=Nc1ccccc1)c1ccncc1 | ? | -15% | ? | -6 | -13 | -2%[59 µM]
Cn1nccc1C(=O)N1CCN(c2cccc(C(F)(F)F)c2)CC1 | -16% | 38% | -28% | -2 | -2 | 71µM*
O=C(Cn1c(=O)n(-c2ccc(Cl)cc2)c(=O)c2oc3ccccc3c21)Nc1ccccc1 | 3% | 58% | -30% | nt | nt | 7%[59 µM]
CC1(C)CC(=O)c2cc(NC(=O)c3ccccc3)c(=O)oc2C1 | 79µM* | 6% | -1% | 2 | 2 | -22%
Cc1c(Cl)ccc2sc(N3CCN(C(=O)CS(=O)(=O)c4ccccc4)CC3)nc12 | -19% | 53% | 16% | nt | nt | -4%[59 µM]
CCOc1ccc2nc(NC(=S)N(C)C)sc2c1 | 13µM* | ? | 35µM* | -3 | -4 | 1.6µM*
O=C1Nc2ccccc2SC1c1ccccc1 (centres undefined) | -22% | 31% | -7% | nt | -2 | -8%[0.501 µM]
CCOc1cc(C(=O)Nc2ccc(N3CCN(C(C)=O)CC3)cc2)cc(OCC)c1OCC | -9% | 22% | -32% | 7 | 0 | ?
CCn1c(CN2CCCCC2)nc2cc(NC(=O)COc3ccc([N+](=O)[O-])cc3)ccc21 | -14% | 33% | ? | nt | nt | -6%[59 µM]

High-throughput results as filed in PubChem BioAssay.
